Pf_Dd2_inh = P. falciparum Dd2 growth inhibition. activity change, % at 10 µM. AID 1159554. SYBR Green, 72 h; stronger effect = lower value. 94,000 compounds, 2.3% hits; in the data active means activity change below about -80%; inconclusive means no clear call, values can overlap the other calls
C_diff_HTS = blocks growth of Clostridium difficile | Clostridium difficile clinical isolate growth, OD600, 24 h; stronger effect = lower value | growth activity, negative = inhibition, % at 16 µg/mL (by protocol) | 86,000 compounds, 0.25% hits;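 active means mean growth activity at or below -80% and every replicate also at or below -80%; inconclusive means mean at or below -80% but some replicate above -80%; inactive means mean growth activity above -80%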;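 further: 0% = DMSO wells and -100% = levofloxacin 16 µg/mL wells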
T_cruzi_growth-1 = T. cruzi proliferation inhibition; T. cruzi beta-gal in NIH3T3, GalScreen luminescence, 90 h; inhibition, % at 8.34 µM; 77,000 compounds, 5.9% hits;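 active means mean inhibition above about 93%, with at least 55% of replicates each passing it, limit read from the data, passing the limit was not always enough; inconclusive means only one of those two conditions holds; inactive means neither condition holds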
T_cruzi_growth-2 = inhibitors of T. cruzi proliferation. inhibition, % at 8.35 µM. T. cruzi beta-gal in NIH3T3, GalScreen luminescence, 90 h. AID 651739. 5,600 compounds, 72% hits. shares compounds with T_cruzi_growth-1;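 active means mean replicate inhibition above about 95% and at least 55% of replicates individually reaching it, limit read from the data; inconclusive means only one of the two criteria is met; inactive means neither criterion is met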
T_cruzi_growth-3 = Trypanosoma cruzi proliferation inhibition; shares compounds with T_cruzi_growth-1; T. cruzi beta-gal in NIH3T3, GalScreen luminescence, 90 h; inhibition, % at 2.09 µM; 5,600 compounds, 21% hits;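 active means mean inhibition above about 95%, with at least 55% of replicates also reaching it, limit read from the data; inconclusive means meets just one of the two conditions; inactive means meets neither condition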;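 further: plate controls were neutral control median for no effect and positive control median for full effect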
3T3_cytotox = cytotoxicity in mouse NIH/3T3 fibroblasts; shares compounds with T_cruzi_growth-1; NIH/3T3 viability, CellTiter-Glo ATP luminescence, 90 h; cytotoxicity (signal decrease), % at 8.35 µM; 5,600 compounds, 14% hits;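 active means mean signal decrease across replicates above about 35% based on untreated-well scatter, with enough replicates individually passing, limit read from the data; inconclusive means no rule stated though some were filed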;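 further: 0% = median of neutral control wells and 100% = median of positive control wells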
3T3_cytotox_2 = NIH/3T3 (mouse) viability loss | NIH/3T3 viability, CellTiter-Glo ATP luminescence, 90 h | 5,600 compounds, 56% hits | inhibition, % at 24.9 µM | shares compounds with T_cruzi_growth-1;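 active means mean loss of cell viability signal at or above a set limit, and enough replicates individually reaching it; inconclusive means meets only the mean limit or only the replicate share; inactive means meets neither condition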;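 further: 0% = median of neutral control wells and 100% = median of positive control wells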
The depositor's hits bear a star; ? = inconclusive; / = no result given. An excerpt weighted towards active compounds, which were near 6.7% of everything screened.

SMILES Pf_Dd2_inh C_diff_HTS T_cruzi_growth-1 T_cruzi_growth-2 T_cruzi_growth-3 3T3_cytotox 3T3_cytotox_2
COc1cccc(S(=O)(=O)N2CCCCN3[C@H](CO)[C@H](c4ccc(-c5cncnc5)cc4)[C@@H]3C2)c1 32.6 8.0 36.0 / / / /
C[C@@H]1CN([C@H](C)CO)C(=O)c2cc(N(C)C)ccc2O[C@@H](C)CCCCO[C@@H]1CN(C)Cc1ccc(C(F)(F)F)cc1 -66.6 28.4 ? 108.7* 88.0 18.3 107.0*
O=C(C[C@H]1CC[C@@H]2[C@H](COC[C@@H](O)CN2S(=O)(=O)c2ccccc2F)O1)NCc1ccccc1Cl -43.0 / 16.7 / / / /
C[C@H](CO)N1C[C@H](C)[C@H](CN(C)Cc2cccnc2)Oc2cc(Br)ccc2S1(=O)=O 0.5 3.4 / / / / /
C[C@@H]1CN([C@@H](C)CO)C(=O)c2cc(NC(=O)c3ccccc3)ccc2O[C@@H](C)CCCCO[C@H]1CN(C)C(=O)c1ccncc1 -10.2 -6.3 90.9 / / / /
C[C@H](CO)N1C[C@H](C)[C@H](CN(C)C(=O)Nc2cccc3ccccc23)OCCCC[C@H](C)Oc2ccc(NS(=O)(=O)c3ccc(F)cc3)cc2C1=O -30.9 -10.6 27.9 / / / /
O=C(CN1CCOCC1)N1CCCCN2[C@@H](CO)[C@H](c3ccc(-c4ccccc4F)cc3)[C@@H]2C1 43.3 -12.1 ? 79.3 73.0 -9.0 -27.4
Cc1cccc(-c2ccc([C@H]3[C@@H](CO)N4CCCCN(C(=O)c5ccc6c(c5)OCO6)C[C@@H]34)cc2)c1 9.3 -4.6 ? 110.8* 99.1* ? 90.2*
C[C@H]1CN([C@@H](C)CO)C(=O)c2cccc(NC(=O)c3cnccn3)c2O[C@@H]1CN(C)Cc1ccc(C(=O)O)cc1 -14.2 -3.2 -10.5 / / / /
CCCC(=O)Nc1ccc2c(c1)OC[C@H](C)N(C(=O)c1cccnc1)C[C@@H](C)[C@H](OC)CN(C)C2=O -38.2 / 99.8* 61.0 -24.9 11.3 -7.8
C[C@H]1CN([C@@H](C)CO)C(=O)c2c(c3ccccc3n2C)-c2ccccc2CO[C@H]1CN(C)C(=O)Cc1ccccc1 -70.2 -1.0 30.3 / / / /
COCC(=O)Nc1ccc2c(c1)[C@H]1C[C@@H](CC(=O)N3CCCCC3)O[C@H](CO)[C@H]1O2 -8.9 -0.5 -8.1 / / / /
C[C@H](CO)N1C[C@H](C)[C@H](CN(C)S(=O)(=O)c2ccccc2)Oc2cc(C#Cc3ccncc3)ccc2S1(=O)=O -79.7 2.8 49.7 / / / /
C[C@H](CO)N1C[C@H](C)[C@H](CN(C)Cc2ccc(F)cc2)Oc2ncc(/C=C/c3ccccc3)cc2C1=O -63.3 26.1 / / / / /
C[C@@H]1CCCCO[C@@H](CN(C)Cc2ccc3c(c2)OCO3)[C@@H](C)CN([C@@H](C)CO)C(=O)c2cc(NC(=O)Nc3ccc(C(F)(F)F)cc3)ccc2O1 -55.9 -36.8 ? 97.5* 113.7* ? 56.5*
O=C(C[C@@H]1CC[C@@H]2[C@H](COC[C@@H](O)CN2C(=O)Nc2cccc(Cl)c2)O1)N1CCCCC1 0.0 28.6 109.3* 38.8 21.1 -1.3 -20.9
O=C(NCc1ccccn1)[C@@H]1[C@@H](CO)[C@@H]2Cn3c(cccc3=O)[C@H]1N2CC1CCCCC1 -12.9 4.5 9.8 / / / /
CO[C@@H]1CN(C)C(=O)c2ccc(NS(C)(=O)=O)cc2OC[C@@H](C)N(C(=O)C2CCCCC2)C[C@H]1C -27.1 1.2 50.1 / / / /
CN(C)CC(=O)N1[C@H](C#N)[C@@H](c2ccc(C#CC3CCCC3)cc2)[C@@H]1CO 3.8 -3.1 ? 85.4 21.8 3.1 104.6*
C[C@H](CO)N1C[C@H](C)[C@H](CN(C)S(=O)(=O)c2ccc(Cl)cc2)Oc2c(NS(=O)(=O)c3cccs3)cccc2C1=O -36.0 -0.9 54.3 / / / /
COCC(=O)N1CC[C@H]2[C@@H]1c1cc(-c3ccccc3)ccc1N(C)[C@H]2CO 21.7 2.1 70.8 / / / /
C[C@@H](O)C#Cc1ccc([C@@H]2[C@@H](CO)N3CCCCN(S(=O)(=O)c4ccccc4)C[C@@H]23)cc1 -5.6 -10.1 116.5* 41.4 9.3 9.7 25.5*
C[C@@H]1CN([C@H](C)CO)C(=O)c2cccc(NC(=O)c3ccncc3)c2O[C@H]1CN(C)Cc1ccc(C(=O)Nc2ccccc2N)cc1 -78.4 -4.9 99.6* 106.5* 90.8 2.8 25.5
O=C(O)[C@@H]1[C@@H](CO)[C@@H]2Cn3c(ccc(-c4ccc(F)cc4)c3=O)[C@@H]2N1CCc1ccccc1 / 2.8 18.2 / / / /
COC(=O)C[C@H]1CC[C@@H]2[C@H](COc3ccc(NS(=O)(=O)c4ccccc4F)cc3C(=O)N2C)O1 13.1 -3.5 19.4 / / / /
SMILES Pf_Dd2_inh C_diff_HTS T_cruzi_growth-1 T_cruzi_growth-2 T_cruzi_growth-3 3T3_cytotox 3T3_cytotox_2
COC(=O)[C@H]1[C@H](CO)[C@H]2Cn3c(ccc(-c4ccccc4F)c3=O)[C@H]2N1Cc1cccnc1 0.7 -2.4 13.1 / / / /
C[C@H]1CN([C@@H](C)CO)C(=O)c2cc(NC(=O)Nc3cccc4ccccc34)ccc2O[C@H]1CN(C)Cc1ccc(Cl)c(Cl)c1 -13.0 -0.2 ? 95.9* 73.8 6.8 7.9
COc1ccccc1-c1ccc([C@H]2[C@H](CO)N3CCCCN(C(=O)CN4CCOCC4)C[C@@H]23)cc1 -3.2 -4.0 100.3* 78.5 40.1 19.1 30.6*
C[C@@H]1CN([C@H](C)CO)C(=O)c2cc(NC(=O)Nc3ccccc3)ccc2O[C@H]1CN(C)Cc1ccncc1 30.0 -2.2 19.9 / / / /
C[C@H]1CN([C@@H](C)CO)S(=O)(=O)c2ccc(C#CC(C)(C)O)cc2O[C@H]1CN(C)C(=O)C1CC1 28.8 / -15.2 / / / /
CCCN1C[C@H](C)[C@@H](OC)CN(C)C(=O)c2ccc(NS(=O)(=O)c3cn(C)cn3)cc2OC[C@H]1C 12.8 / 105.1* -4.9 -22.3 2.6 -2.8
C[C@H](CO)N1C[C@H](C)[C@@H](CN(C)C(=O)Nc2ccc(F)cc2)OCCCC[C@H](C)Oc2ccc(NC(=O)CCC(F)(F)F)cc2C1=O -15.2 / 64.7 / / / /
CN(C)CC#Cc1ccc([C@@H]2[C@@H](CO)N3CCCCN(C(=O)CN(C)C)C[C@@H]23)cc1 -4.5 0.3 19.3 / / / /
C[C@H](CO)N1C[C@H](C)[C@@H](CN(C)Cc2cccc(O)c2)OCc2ccccc2-c2c(n(C)c3ccccc23)C1=O -72.0 -1.0 / / / / /
COc1cccc(-c2ccc([C@H]3[C@@H](CO)N4CCCCN(C(=O)c5ccc6c(c5)OCO6)C[C@H]34)cc2)c1 -18.5 2.4 109.8* 105.4* 87.1 33.1 106.1*
C[C@@H]1CN([C@@H](C)CO)S(=O)(=O)c2ccc(C3=CCCC3)cc2O[C@H]1CN(C)C(=O)Cc1ccncc1 -65.8 -0.6 98.0* 80.5 15.2 -7.3 22.8
COCC(=O)N1CCC2(CC1)CN(Cc1ccc3c(c1)OCO3)[C@@H](CO)c1c2c2ccc(OC)cc2n1C -70.7 48.0 / / / / /

Screening results from PubChem BioAssay.
